Assay outcomes as filed in PubChem BioAssay.
ClpP mod – qHTS Assay for Activators of ClpP; AID 651965, 2013; hit rate 1.9% among 340,000; purified B. subtilis ClpP, FRET peptide cleavage, 20 min; Potency, µM (series often up to 57.5 µM); ATP-dependent Clp protease proteolytic subunit (Bacillus subtilis (strain 168)), P80244; active = well fitted falling curve with a large enough effect; inconclusive = small, poorly fitted or top-dose-only effect; inactive = no such curve, though single readings can be large or run the other way; note: the source files actives as falling curves though it sought activators and does not explain the sign; nearly all actives have a fitted effect of over 65% in size
Target sequence (P80244 whole entry, looked up): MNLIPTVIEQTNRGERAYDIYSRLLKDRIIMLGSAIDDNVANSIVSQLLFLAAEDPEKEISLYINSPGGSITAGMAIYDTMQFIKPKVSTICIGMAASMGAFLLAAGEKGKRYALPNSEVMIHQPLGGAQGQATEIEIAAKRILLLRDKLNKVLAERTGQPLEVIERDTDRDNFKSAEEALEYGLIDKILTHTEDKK
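Purified B. subtilis ClpP, 10 microg/mL final in Tris/HCl pH8 with KCl, BSA, glycerol and Tween-20, cleaved an Abz/nitrotyrosine-quenched decapeptide. Fluorescence (ex 320, em 430) was read at 0 and 20 min at room temperature. Delta was normalized to 5.8 microM ADEP and DMSO/no-enzyme controls.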
D3 ag – qHTS of D3 Dopamine Receptor Agonist: qHTS. hit rate 0.58% among 410,000. max activation, %. D(3) dopamine receptor (Homo sapiens), P35462. D3R DiscoveRx beta-arrestin cells, luminescence, 90 min; in the data active = max activation above about 30%
Target sequence (P35462 whole entry, looked up): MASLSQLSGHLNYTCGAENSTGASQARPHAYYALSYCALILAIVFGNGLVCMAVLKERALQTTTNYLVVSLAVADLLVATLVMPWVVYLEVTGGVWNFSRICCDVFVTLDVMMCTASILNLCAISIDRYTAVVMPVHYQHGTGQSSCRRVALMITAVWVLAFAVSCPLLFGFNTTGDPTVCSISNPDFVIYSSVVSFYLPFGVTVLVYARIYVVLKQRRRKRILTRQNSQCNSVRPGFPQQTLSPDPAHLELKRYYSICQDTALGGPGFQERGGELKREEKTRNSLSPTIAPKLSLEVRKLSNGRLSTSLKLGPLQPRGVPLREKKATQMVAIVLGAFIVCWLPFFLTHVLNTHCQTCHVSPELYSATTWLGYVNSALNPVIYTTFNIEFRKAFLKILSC
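Agonist-mode cell screen: cells plated at 1500/well and incubated overnight at 37 °C, then exposed to library compounds for 90 min at 37 °C. Detection reagent was added for 30–60 min at room temperature, and luminescence was read.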
IL1B secr inh – qHTS for Inhibitors of Inflammasome Signaling: IL-1-beta AlphaLISA Primary Screen; THP-1 LPS/ATP IL-1B secretion, AlphaLISA, 16 h; hits give low values; activity change, % at 57.5 µM; hit rate 4.7% among 360,000; AID 743279, 2014; in the data active = activity change below about -50%; inconclusive = mostly about -30% to -49%
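THP-1 cells pretreated 1 hr with compounds (up to 57.5 uM final), then stimulated with LPS (250 ng/mL final) plus ATP (1.25 mM final); secreted IL-1B measured by AlphaLISA after 16 hr, decreased signal indicating inhibition.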
D3 antag – qHTS of D3 Dopamine Receptor Antagonist: qHTS; D(3) dopamine receptor (Homo sapiens), P35462; D3R cells, DiscoveRx beta-arrestin luminescence, antagonist mode; hits give low values; max response, negative = inhibition, %; hit rate 2.5% among 360,000; AID 652054, 2013; in the data active = max response below about -50%; inconclusive = no clear call, values can overlap the other calls
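Cells expressing the human receptor were seeded at 1500 cells/well, incubated overnight at 37 degrees C in 5% CO2, then exposed to library compounds with dopamine controls for 90 minutes at 37 degrees C before luminescent detection.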
TDP1 cell CPT – qHTS for Inhibitors of human tyrosyl-DNA phosphodiesterase 1 (TDP1): qHTS in cells in presence of CPT; Potency, µM (series often up to 46.2 µM), most hits filed as inhibitors; AID 686979, 2013; hit rate 12% among 420,000; chicken DT40 Tdp1-/-;hTDP1 cells + 20 nM CPT, ATP luminescence, 48 h; note: nearly all actives have a fitted effect of over 55% in size
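Chicken DT40 Tdp1-/- cells stably complemented with human TDP1 were seeded at 400 cells/well in medium containing 20 nM camptothecin, exposed to pin-transferred compounds, and grown at 37 °C for at least 48 hr. Viability was read as ATP luminescence.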
DT40 TDP1 no CPT – qHTS for Inhibitors of human tyrosyl-DNA phosphodiesterase 1 (TDP1): qHTS in cells in absence of CPT | hit rate 15% among 420,000 | Potency, µM (highest dose often 46.2 µM), hits mostly inhibitors | AID 686978, 2013 | DT40 Tdp1-/- hTDP1 cells, no CPT, ATP luminescence, 48 h; note: nearly all actives have a fitted effect of over 55% in size
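Growth of hTDP1-complemented DT40 Tdp1-knockout cells is measured by ATP luminescence after at least 48 hr compound exposure at 37 °C, with DMSO substituting for the 20 nM CPT used in the parallel screen.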
Hits are given with their value; 0 = inactive; ? = inconclusive; - = not tested or not shown; ! = repeats disagree. Compounds with a hit are over-represented: about 21% of the library has one in this group of screens. Unless noted, calls come from the whole dose curve; as a rule, active = well fitted inhibition curve with a large enough effect; inconclusive = small, poorly fitted or top-dose-only effect; inactive = flat fitted curve, though single readings scatter.

SMILES | ClpP mod | D3 ag | IL1B secr inh | D3 antag | TDP1 cell CPT | DT40 TDP1 no CPT
COc1ccc(CN2C(=O)NC(=O)/C(=C\c3cc(OC)c(OC)c(OC)c3)C2=O)cc1 | - | 0 | 0 | 0 | 18µM | ?
O=C1NC(=O)N(Cc2ccccc2)C(=O)C1Cc1ccccc1 (stereo unspecified) | 0 | 0 | 0 | 0 | 0 | 8.2µM
NC(=O)c1cc(N2CC2)c([N+](=O)[O-])cc1[N+](=O)[O-] | 0 | 0 | 0 | 0 | 0.15µM | 0.037µM
C(=C/c1ccccc1)/CN1CCN(CCOC(c2ccccc2)c2ccccc2)CC1 | - | - | - | - | 6.7µM | 12µM
Cn1c(=O)n(C)c2cc(CNCCc3ccccc3F)ccc21 | 0 | 0 | - | - | ? | ?
Cc1[nH]nc2ccc(-c3cncc(OC[C@@H](N)Cc4c[nH]c5ccccc45)c3)cc12 | 0 | 0 | -104 | 0 | 0.58µM | 0.58µM
Cc1cnc(SCc2ccccn2)nc1C1CCCN(C(=O)c2scc3c2CCCC3)C1 (stereo unspecified) | - | - | - | - | 12µM | 10µM
O=c1c2ccccc2nc(-c2ccc(Cl)cc2Cl)n1-c1nccs1 | 0 | 0 | 0 | 0 | ? | 13µM
CCCCC[C@H]1CCCCC[C@@H](O)C[C@H](O)[C@H](O)/C=C/C(=O)O1 | 0 | 0 | 0 | 0 | ? | ?
CCN(CC)CCNC(=O)c1nn(-c2ccc(C)cc2)c(=O)c2c1c1ccccc1n2C | 0 | 0 | 0 | 0 | 0 | 21µM
O=C1NC(=O)C2(Cc3ccccc3N3CCCC32)C(=O)N1Cc1ccccc1 (stereo unspecified) | 0 | 0 | 0 | 0 | ? | 23µM
COC[C@]12CN(C=O)C3C4C(OC)C1[C@@]3(C1CC3(O)C(OC)C(O)C4(OC(C)=O)C1C3OC(=O)c1ccccc1)[C@@H](OC)CC2O (stereo partly specified) | - | - | - | - | 0 | 0
CCOc1cc2c(cc1OCC)-n1cccc1C(c1ccc(OC)c(O)c1)NC2 (stereo unspecified) | - | 0 | ? | 0 | ? | 18µM
COC(=O)C1=CN(c2ccc(C(C)(C)C)cc2)C(N)=C(C#N)C1c1cccc([N+](=O)[O-])c1 (stereo unspecified) | 0 | 0 | 0 | 0 | ? | 23.1µM
CC(=O)NCC1=C(c2cccc3ccccc23)C[C@@H]2CC[C@H]1N2Cc1ccco1 | 0 | 0 | 0 | ? | ? | ?
C/C1=C\[C@@H](C)C/C=C/[C@H]2[C@@H]3O[C@]3(C)[C@@H](C)[C@H]3[C@H](Cc4c[nH]c5ccccc45)NC(=O)[C@]32C(=O)/C=C/C(=O)[C@@H]1O | 0 | 0 | -105 | -51 | 0.15µM | 0.15µM
O=C(Nc1cccc(F)c1)N1CCC2(CC1)CCN(C(=O)Oc1ccccc1)CC2 | - | - | - | - | ? | 23µM
CCOC(=O)c1ccc(N2C(=O)c3n[nH]c(-c4cccs4)c3C2c2ccc(Cl)cc2Cl)cc1 (stereo unspecified) | 0 | 0 | - | - | ? | 18.4µM
Cc1cc(-n2c(/C=C/c3cccs3)nc3ccccc3c2=O)ccc1Br | 0 | 0 | - | - | 15µM | 23µM
[O-][N+](=Nc1ccccc1)c1ccccc1 | - | 0 | - | - | ? | ?
CCOC(=O)[C@]12Cc3c(cc(OC)c(OC)c3OC)[C@H]1N(C(C)C)C(=O)c1ccccc12 | 0 | 0 | -114 | 0 | 23µM | 15µM
COC(=O)C1=C(c2c(C)noc2C)C[C@@H]2CC[C@H]1N2C(=O)NC1Cc2ccccc2C1 | 0 | 0 | 0 | 0 | 0 | 0
COc1cccc(N2CCN(C(=O)C3CCCN(S(=O)(=O)c4ccc5c(c4)oc(=O)n5C)C3)CC2)c1 (stereo unspecified) | 0 | 0 | 0 | 0 | 18µM | 15µM
CSC[C@H](NC(=O)COc1cc2c(c3oc(=O)c(C)c(C)c13)CCC(C)(C)O2)C(=O)O | 28µM | 0 | 0 | 0 | 0 | 0
CCC(=O)OC1CCC2C3CCc4cc(O)ccc4C3CC[C@]12C (stereo partly specified) | - | - | - | - | 21µM | 21µM
SMILES | ClpP mod | D3 ag | IL1B secr inh | D3 antag | TDP1 cell CPT | DT40 TDP1 no CPT
c1ccc(-c2nnc(C3CC(c4cccnc4)=NO3)o2)cc1 (stereo unspecified) | 0 | 0 | 0 | 0 | 0 | 0
CC1=C(O)C(=O)C=C2C1=CC=C1[C@]2(C)CC[C@@]2(C)C3C[C@](C)(C(=O)O)CC[C@@]3(C)CC[C@@]12C (stereo partly specified) | - | - | - | - | 1µM | 0.82µM
CCOc1ccc(N(CC)S(=O)(=O)c2ccc3c(c2)oc(=O)n3C)cc1 | 0 | 0 | 0 | 0 | ? | 0
COc1cc(CC2(CCc3ccncc3)C(=O)N(C)C(=O)N(C)C2=O)cc(OC)c1OC | - | 0 | 0 | 0 | 0 | 0
CCOC(=O)C(NC(=O)C(Cc1ccc(N(CCCl)CCCl)cc1)NC(C)=O)C(C)C (stereo unspecified) | 0 | 0 | 0 | 0 | 0 | 0
CCOC(=O)c1ccc(N2C(=O)c3n[nH]c(-c4cccs4)c3C2c2ccc(C(C)(C)C)cc2)cc1 (stereo unspecified) | 0 | 0 | - | - | 16.4µM | 6.51µM
CCc1nc2ccc(C(=O)N3CCN(C(=O)c4ccco4)CC3)cn2c1N(C)Cc1ccc(OC)cc1 | 0 | 0 | 0 | 0 | ? | ?
O=C(CI)c1ccc(Cl)cc1 | 0 | - | - | - | 0 | 0
O=C(Cc1cc(=O)oc2cc(O)ccc12)NN=Cc1ccc(N(CCCl)CCCl)cc1 | - | 0 | 0 | 0 | ? | ?
